In PubChem BioAssay (EPA / NIEHS) one finds outcome and AC50 data, which are given here for eight compounds.

Read-out in experiment [1]: Transforming Growth Factor (TGFA), TGFA (gene 7039)
Nature of the experiment: LTEA_HepaRG_TGFA: Life Technologies and Expression Analysis (LTEA) Assay for Transforming Growth Factor (TGFA) using HepaRG (AID 2283532; active = hit-call score of the fitted dose curve at least 0.9, where 1 is the maximum; inactive = score below 0.9). The conditions noted are these: mRNA level, 48 h; actives raise or lower the signal. In a few lines:
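HepaRG (human liver line), 48 h exposure, 8 conc. half-log down from 100 uM, 0.5% DMSO vehicle, duplicates; serum-free induction medium. TGFA mRNA by TaqMan qRT-PCR, ACTB/GAPDH/POLR2A normalization; gain/loss fit vs DMSO.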

Read-out in experiment [2]: TIMP1, TIMP1 (gene 7076)
Nature of the experiment: LTEA_HepaRG_TIMP1: Life Technologies and Expression Analysis (LTEA) Assay for TIMP1 using HepaRG (AID 2283534; active = hit-call score of the fitted dose curve at least 0.9, where 1 is the maximum; inactive = score below 0.9;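 as to outcome: TaqMan qRT-PCR signal normalized to ACTB GAPDH and POLR2A housekeeping genes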). The conditions noted are these: mRNA level, 48 h; actives raise or lower the signal. In a few lines:
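TIMP1 induction or repression in HepaRG cells after 48 h chemical exposure (eight concentrations, highest 100 uM), assessed by normalized qRT-PCR with bidirectional fitting to DMSO controls.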

Read-out in experiment [3]: Tumor necrosis factor receptor 1 (TNFRSF1A), TNFRSF1A (gene 7132)
Nature of the experiment: LTEA_HepaRG_TNFRSF1A: Life Technologies and Expression Analysis (LTEA) Assay for Tumor necrosis factor receptor 1 (TNFRSF1A) using HepaRG (AID 2283535; active = hit-call score of the fitted dose curve at least 0.9, where 1 is the maximum; inactive = score below 0.9). The conditions noted are these: mRNA level, 48 h; actives raise or lower the signal. The essentials: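 Assay uses 48 h chemical treatment of differentiated HepaRG monolayers, tested in duplicate at eight concentrations from 100 uM downward in 0.5% DMSO. mRNA is normalized to ACTB, GAPDH and POLR2A, with induction or suppression fitted relative to vehicle.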

Read-out in experiment [4]: Thyroid Hormone Responsive (THRSP), THRSP (gene 7069)
Kind of experiment: LTEA_HepaRG_THRSP: Life Technologies and Expression Analysis (LTEA) Assay for Thyroid Hormone Responsive (THRSP) using HepaRG (AID 2283536; active = hit-call score of the fitted dose curve at least 0.9, where 1 is the maximum; inactive = score below 0.9). The conditions noted are these: mRNA level, 48 h; actives raise or lower the signal. In a few lines:
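mRNA induction or loss relative to 0.5% DMSO vehicle was fitted bidirectionally across an eight-point curve whose highest exposure was 100 uM. Human HepaRG liver cells received chemicals in duplicate over 48 h before RNA extraction.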

Read-out in experiment [5]: Cellular tumor antigen p53 (Homo sapiens) (UniProt P04637)
Kind of experiment: LTEA_HepaRG_TP53: Life Technologies and Expression Analysis (LTEA) Assay for Tumor Protein P53 (TP53) using HepaRG (AID 2283537; active = hit-call score of the fitted dose curve at least 0.9, where 1 is the maximum; inactive = score below 0.9). The following applies: mRNA level, 48 h; actives raise or lower the signal. In a few lines:
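Read-out is TP53 transcript level by microfluidic qRT-PCR, normalised to three housekeeping genes and fitted bidirectionally against DMSO. Human HepaRG cells received compounds for 48 h, highest concentration 100 uM.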

Read-out in experiment [6]: UDP glucuronosyltransferase (UGT1A1), UGT1A1 (gene 54658)
Kind of experiment: LTEA_HepaRG_UGT1A1: Life Technologies and Expression Analysis (LTEA) Assay for UDP glucuronosyltransferase (UGT1A1) using HepaRG (AID 2283538; active = hit-call score of the fitted dose curve at least 0.9, where 1 is the maximum; inactive = score below 0.9). The following applies: mRNA level, 48 h; actives raise or lower the signal. In a few lines:
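Readout is UGT1A1 transcript level by qRT-PCR, normalized to three housekeeping genes, after 48 h chemical treatment of HepaRG cells. Concentrations ran from 100 uM down in half-log steps with 0.5% DMSO, and gain or loss relative to DMSO was fitted.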

Read-out in experiment [7]: X-box binding protein 1 (XBP1), XBP1 (gene 7494)
Kind of experiment: LTEA_HepaRG_XBP1: Life Technologies and Expression Analysis (LTEA) Assay for X-box binding protein 1 (XBP1) using HepaRG (AID 2283540; active = hit-call score of the fitted dose curve at least 0.9, where 1 is the maximum; inactive = score below 0.9). The following applies: mRNA level, 48 h; actives raise or lower the signal. The essentials:
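Eight concentrations (half-log, highest 100 uM, 0.5% DMSO) tested in duplicate on HepaRG cells over 48 h in serum-free induction medium; qRT-PCR of XBP1 normalised to ACTB, GAPDH, POLR2A.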

Experiment [8] is described as follows: LTEA_HepaRG_LDH_cytotoxicity: Cytotoxicity Assessment in the Life Technologies and Expression Analysis (LTEA) Assay (AID 2283563).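 As to AC50: LDH activity released into spent culture medium as a marker of cell death.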 In a few lines: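 Spent-medium LDH after 48 h chemical exposure of HepaRG cells in serum-free induction medium; eight concentrations, half-log dilutions from 100 uM, duplicate wells, fitted upward relative to 0.5% DMSO.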
Experiment [9] in a line: ATG_XTT_Cytotoxicity: Cytotoxicity Assessment in the Attagene TRANS-FACTORIAL HepG2 Assay (AID 2283584). The essentials: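 24 h chemical exposure of reporter-transfected HepG2; XTT signal loss vs DMSO indicates cytotoxicity.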
A short description of experiment [10]: TOX21_p53_BLA_p2_viability: Viability Assessment in the Tox21 HCT-116 p53 Agonism Beta-lactamase Assay, Phase 2 (AID 2283591).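 Also: compound exposure lasted 16 h at 37 °C; actives lower the ATP signal meaning cytotoxicity.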 In a few lines:
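Cytotoxicity readout: CellTiter-Glo ATP luminescence, 30 min at room temperature, after the beta-lactamase read. Cells were HCT116 exposed 16 h at 37C to compounds pin-transferred at 217-fold dilution from DMSO stocks.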

For experiment [11], the target named is Cellular tumor antigen p53 (Homo sapiens) (UniProt P04637). Nature of the experiment: TOX21_p53_BLA_p2_ratio: Tox21 HCT-116 p53 Agonism Beta-lactamase Assay, Ratio, Phase 2 (AID 2283592). In a few lines: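 Human colon HCT116 cells with an inducible p53 beta-lactamase reporter are exposed to test chemicals for 16 h at 37C. Reporter induction is read as the 460/530 nm emission ratio after CCF4-AM loading, normalized to DMSO.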
Chain of Cellular tumor antigen p53 (Homo sapiens) (P04637 whole entry, looked up): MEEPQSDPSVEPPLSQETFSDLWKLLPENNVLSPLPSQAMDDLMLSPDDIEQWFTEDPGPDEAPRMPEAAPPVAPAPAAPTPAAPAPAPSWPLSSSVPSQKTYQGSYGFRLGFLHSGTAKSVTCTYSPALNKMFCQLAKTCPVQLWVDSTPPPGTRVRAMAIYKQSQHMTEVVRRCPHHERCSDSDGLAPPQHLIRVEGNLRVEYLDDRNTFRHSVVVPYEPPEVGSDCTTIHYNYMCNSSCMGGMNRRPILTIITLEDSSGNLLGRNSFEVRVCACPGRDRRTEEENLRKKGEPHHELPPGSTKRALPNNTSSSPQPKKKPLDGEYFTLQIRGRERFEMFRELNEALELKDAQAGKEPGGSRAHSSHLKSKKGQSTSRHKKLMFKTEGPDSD

The target is the same in experiment [12]. Kind of experiment: TOX21_p53_BLA_p3_ratio: Tox21 HCT-116 p53 Agonism Beta-lactamase Assay, Ratio, Phase 3 (AID 2283596). In a few lines: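 HCT116 p53-bla cells (4000/well) given compound in DMSO (217-fold dilution) after 5 h, incubated 16 h at 37C. CCF4-AM substrate 2 h at room temperature; 460/530 nm emission ratio, gain fitted against DMSO.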
The nature of experiment [13]: TOX21_p53_BLA_p4_viability: Viability Assessment in the Tox21 HCT-116 p53 Agonism Beta-lactamase Assay, Phase 4 (AID 2283597).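 Also: hits lower the luminescence signal meaning cytotoxicity.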 In a few lines:
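Luminescent ATP readout (CellTiter-Glo, 30 min, room temperature) in the same wells as the p53 bla ratio. HCT116 cells were treated for 16 h at 37C with DMSO-dissolved compounds.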

The target in experiment [14] is Cellular tumor antigen p53 (Homo sapiens) (UniProt P04637). Kind of experiment: TOX21_p53_BLA_p5_ratio: Tox21 HCT-116 p53 Agonism Beta-lactamase Assay, Ratio, Phase 5 (AID 2283599). The essentials: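 Beta-lactamase reporter ratio (blue 460 nm over green 530 nm, 405 nm excitation) after 2 h CCF4-AM loading, in HCT-116 cells exposed 16 h at 37 C to compounds pinned at 217-fold dilution. Increases relative to DMSO baseline scored.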

A short description of experiment [15]: TOX21_p53_BLA_p5_viability: Viability Assessment in the Tox21 HCT-116 p53 Agonism Beta-lactamase Assay, Phase 5 (AID 2283600). In a few lines: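 Seeded cells (4000/well) settle 5 h before compound addition. Plates then incubate 16 h at 37C, receive FRET substrate for 2 h, and finally CellTiter-Glo, with luminescence measured after a 30 min room-temperature incubation.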

Read-out in experiment [16]: Transforming Growth Factor (TGFB1), TGFB1 (gene 7040)
Nature of the experiment: LTEA_HepaRG_TGFB1: Life Technologies and Expression Analysis (LTEA) Assay for Transforming Growth Factor (TGFB1) Transporter using HepaRG (AID 2283533; active = hit-call score of the fitted dose curve at least 0.9, where 1 is the maximum; inactive = score below 0.9). The following applies: mRNA level, 48 h; actives raise or lower the signal. In a few lines: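 Eight-point concentration-response (max 100 uM, half-log) in HepaRG under serum-free induction conditions, 48 h. TGFB1 mRNA by qRT-PCR, housekeeping-normalized.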

Experiment [17] can be described thus: TOX21_p53_BLA_p3_viability: Viability Assessment in the Tox21 HCT-116 p53 Agonism Beta-lactamase Assay, Phase 3 (AID 2283593).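 Also: cells exposed to compound for 16 h before reading.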 In a few lines: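 Cellular ATP was quantified by CellTiter-Glo luminescence, read after 30 min at room temperature. Beforehand, HCT116 cells (4000/well) received compound 5 h post-seeding, 217-fold diluted from DMSO, then incubated 16 h at 37C.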

Read-out in experiment [18]: UDP glucuronosyltransferase (UGT1A6), UGT1A6 (gene 54578)
Kind of experiment: LTEA_HepaRG_UGT1A6: Life Technologies and Expression Analysis (LTEA) Assay for UDP glucuronosyltransferase (UGT1A6) using HepaRG (AID 2283539; active = hit-call score of the fitted dose curve at least 0.9, where 1 is the maximum; inactive = score below 0.9). The conditions noted are these: mRNA level, 48 h; actives raise or lower the signal. The essentials:
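Measures mRNA change in HepaRG hepatic cells exposed 48 h to chemicals (eight-point, maximum 100 uM, 0.5% DMSO vehicle) in serum-free induction medium. Expression normalized to endogenous controls; DMSO served as negative control and baseline.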

Inconclusive results are not listed. Activity calls are given as the source filed them. The calls were made as follows, unless noted: active = hit-call score of the fitted dose curve at least 0.9, where 1 is the maximum; inconclusive = response in the unintended direction; inactive = score below 0.9.

With `CCN(CC)CCO`, the compound was called inactive in [1], in experiment [2], in [3], in experiment [4], in experiment [5] and in experiment [6]. Moreover, the compound was called inactive in experiment [7], in [8], in experiment [9], in experiment [10], in [11] and in [12]. The call in [13], in experiment [14] and in experiment [15] was inactive.

For the compound `CO[C@@H]1[C@H](OC(=O)NC(=O)CCl)CC[C@]2(CO2)[C@H]1[C@@]1(C)O[C@@H]1CC=C(C)C`, the outcome in experiment [1], in [16], in experiment [2], in experiment [3], in [4] and in [5] was inactive. In addition, the compound was classed as inactive in [6], in experiment [7], in experiment [8], in experiment [9], in [17] and in experiment [12]. For the same compound, the compound was classed as inactive in experiment [13] and in experiment [14].

For `OCCOCCO`, the call in experiment [1], in experiment [2], in experiment [3], in experiment [4], in experiment [6] and in experiment [18] was inactive. The compound was classed as inactive in experiment [7], in experiment [8] and in [9].

For the compound `CN(C)c1ccccc1`, the call in [1], in experiment [2], in experiment [3], in experiment [4], in [5] and in experiment [6] was inactive. For the same compound, the compound was called inactive in experiment [18], in experiment [7], in [8], in [9], in [10] and in experiment [11]. The outcome in experiment [17], in [12], in experiment [13], in [14] and in [15] was inactive.

For the compound `CN(C)[C@@H]1C(=O)C(C(N)=O)=C(O)[C@@]2(O)C(=O)C3=C(O)c4c(O)cccc4[C@@](C)(O)[C@H]3C[C@@H]12`, the call in experiment [1], in experiment [2], in experiment [3], in experiment [4], in [5] and in [6] was inactive. Besides, the outcome in experiment [7], in experiment [8], in experiment [10], in [11], in experiment [17] and in experiment [12] was inactive. The compound was called inactive in experiment [13], in [14] and in experiment [15].

As a reminder, the AC50 is the midpoint of the concentration-response curve, whichever way the signal moves. As to `Nc1ccc(N=Nc2ccccc2)cc1`, the compound was called inactive in experiment [1], in [5], in experiment [10], in experiment [11], in experiment [17] and in experiment [12]. The call in experiment [13], in experiment [14] and in [15] was inactive. The AC50 in experiment [16] is 13.1 µM (active); in experiment [2] it was 50 µM (active); in [3], 23.4 µM (active); in [4] it was 11.4 µM (active); in experiment [6], 13 µM (active); in experiment [7], 16.8 µM (active). Further, in [8], the AC50 was 11.9 µM (active).

As for `Cc1ccc(N=C=O)cc1N=C=O`, the outcome in [1], in experiment [2], in [3], in [5], in experiment [6] and in [18] was inactive. Also, the outcome in experiment [7], in [11], in experiment [17], in experiment [12], in experiment [13] and in [14] was inactive. For the same compound, in experiment [15], the outcome was inactive. Further, the AC50 in experiment [4] was 19.3 µM (active); in experiment [8], 33.1 µM (active).

Consider `CC(C)(C)OOC(C)(C)CCC(C)(C)OOC(C)(C)C`, for which the compound was classed as inactive in experiment [1], in experiment [2], in experiment [3], in [4], in experiment [5] and in experiment [6]. The compound was called inactive in experiment [7], in [8], in experiment [9], in experiment [10], in experiment [11] and in [17]. For the same compound, the outcome in experiment [14] and in [15] was inactive.
